For some of these results: Potency and affinity values are given separately.

Parameters in all cases: scale not given: direction of the effect not stated beside the values
The target in assay [1] is Protein translocase subunit SecA (Escherichia coli (strain K12)) (UniProt P10408). The assay is described as follows: Assay to Identify E. coli SecA ATPase Inhibitors. Type of assay: functional. The following applies: 30 µM.
The target of assay [2] is T1, Ubiquitin-activating enzyme e1, putative (Leishmania donovani (strain BPK282A1)) (UniProt E9BSI1).
T1 sequence (whole entry): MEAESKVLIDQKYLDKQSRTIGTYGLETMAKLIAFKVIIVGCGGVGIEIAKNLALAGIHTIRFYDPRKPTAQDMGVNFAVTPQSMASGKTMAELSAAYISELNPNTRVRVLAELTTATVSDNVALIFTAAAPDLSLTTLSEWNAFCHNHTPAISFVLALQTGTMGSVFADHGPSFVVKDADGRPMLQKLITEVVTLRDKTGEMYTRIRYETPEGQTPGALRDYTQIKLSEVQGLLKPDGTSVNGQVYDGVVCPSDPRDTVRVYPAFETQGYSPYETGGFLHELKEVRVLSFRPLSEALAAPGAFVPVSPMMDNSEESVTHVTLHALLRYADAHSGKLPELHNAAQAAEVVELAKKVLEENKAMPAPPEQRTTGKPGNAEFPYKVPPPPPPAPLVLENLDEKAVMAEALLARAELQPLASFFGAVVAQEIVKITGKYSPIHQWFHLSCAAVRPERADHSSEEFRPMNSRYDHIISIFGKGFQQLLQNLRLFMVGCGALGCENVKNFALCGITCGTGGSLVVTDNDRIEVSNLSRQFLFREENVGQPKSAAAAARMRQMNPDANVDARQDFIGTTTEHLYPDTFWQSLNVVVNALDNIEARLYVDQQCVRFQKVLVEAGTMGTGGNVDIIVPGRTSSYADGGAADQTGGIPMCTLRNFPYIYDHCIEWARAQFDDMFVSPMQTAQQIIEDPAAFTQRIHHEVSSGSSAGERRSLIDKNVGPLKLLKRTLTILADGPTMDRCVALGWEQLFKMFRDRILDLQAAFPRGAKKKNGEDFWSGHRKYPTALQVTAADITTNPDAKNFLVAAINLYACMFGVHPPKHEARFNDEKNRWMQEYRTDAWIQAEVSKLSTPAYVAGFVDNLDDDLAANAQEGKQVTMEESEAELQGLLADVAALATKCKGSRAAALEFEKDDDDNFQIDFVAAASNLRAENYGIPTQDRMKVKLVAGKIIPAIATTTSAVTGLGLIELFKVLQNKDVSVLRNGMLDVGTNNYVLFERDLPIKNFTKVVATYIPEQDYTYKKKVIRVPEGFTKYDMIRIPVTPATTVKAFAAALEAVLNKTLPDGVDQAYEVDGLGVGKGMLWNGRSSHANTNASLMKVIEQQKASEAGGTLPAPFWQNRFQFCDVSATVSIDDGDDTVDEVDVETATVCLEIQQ
The assay is described as follows: Leishmania donovani Ubiquitin Activating Enzyme (LdE1). Type of assay: functional. The note with it: 30 µM.

Assay [3] deals with AMP-activated protein kinase, AMPK (Homo sapiens) (UniProt P54646+O43741+P54619+Q9UGJ0+Q9Y478+Q13131+Q9UGI9). The assay is described as follows: AMP-dependent Kinase enzyme assay. An in vitro enzyme assay that detects ADP turnover that is directly proportional to AMPK activity. This uses naive AMPK that is activated during the assay with MK-8722. Type of assay: functional. The note with it: 30 µM.

Assay [4] has as its target Sialic acid-binding Ig-like lectin 9 (Homo sapiens) (UniProt Q9Y336). The assay is described as follows: Hs-Siglec9 ALPHAscreen SOP 20170721. The note with it: 10 µM. (Bead proximity is the source of the signal in Alpha formats.)
A further assay relates to Trypanosoma cruzi. The assay is described as follows: Trypanosoma cruzi phosphomannomutase and mannose-1-phosphate guanylyltransferase assay. It counts as functional. The note with it: 10 µM.
The target in assay [5] is T2, Arginase-2, mitochondrial (Homo sapiens) (UniProt P78540).
T2 sequence (whole entry): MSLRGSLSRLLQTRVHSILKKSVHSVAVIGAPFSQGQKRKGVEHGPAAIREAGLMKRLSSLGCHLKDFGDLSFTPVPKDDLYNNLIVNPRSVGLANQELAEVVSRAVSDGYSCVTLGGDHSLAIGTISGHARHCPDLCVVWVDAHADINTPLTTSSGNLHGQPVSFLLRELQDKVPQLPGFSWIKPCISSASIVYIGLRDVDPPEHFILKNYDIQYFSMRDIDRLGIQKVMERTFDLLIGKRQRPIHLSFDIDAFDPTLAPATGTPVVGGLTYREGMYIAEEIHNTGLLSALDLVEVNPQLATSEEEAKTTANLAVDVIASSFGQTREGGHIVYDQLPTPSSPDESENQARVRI
The assay is described as follows: in vitro enzyme assay to detect the production of urea directly proportional to the activity of Arginase II. Note: in the data most compounds retested in dose-response had high values. It counts as functional. The following applies: 33.3 µM.

In assay [6] the target is T3, Proteasome subunit beta (Trypanosoma cruzi) (UniProt O96673).
T3 sequence (whole entry): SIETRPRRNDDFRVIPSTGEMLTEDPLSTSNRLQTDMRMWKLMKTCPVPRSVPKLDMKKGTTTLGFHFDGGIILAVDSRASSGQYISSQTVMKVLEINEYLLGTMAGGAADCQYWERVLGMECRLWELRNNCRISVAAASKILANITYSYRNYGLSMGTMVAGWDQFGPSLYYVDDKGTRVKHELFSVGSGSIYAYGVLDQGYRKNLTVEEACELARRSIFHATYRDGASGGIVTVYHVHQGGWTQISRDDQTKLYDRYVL
The assay is described as follows: Trypanosoma cruzi proteasome chymotrypsin-like activity (TcProtChymo) assay. Note: in the data most compounds retested in dose-response had high values. Type of assay: functional. The note with it: 9.37 µM.

The species named for a further assay is Homo sapiens. The assay is described as follows: To identify inhibition of the IFN signalling (Jak-Stat) pathway via expression of an eGFP reporter gene under the control of an IFN-stimulated response element (ISRE) containing MxA promoter. Type of assay: functional. The note with it: 30 µM.
For assay [7], the target named is T4, Tyrosyl-tRNA synthetase, putative (Trypanosoma cruzi (strain CL Brener)) (UniProt Q4DSP6).
T4 sequence (whole entry): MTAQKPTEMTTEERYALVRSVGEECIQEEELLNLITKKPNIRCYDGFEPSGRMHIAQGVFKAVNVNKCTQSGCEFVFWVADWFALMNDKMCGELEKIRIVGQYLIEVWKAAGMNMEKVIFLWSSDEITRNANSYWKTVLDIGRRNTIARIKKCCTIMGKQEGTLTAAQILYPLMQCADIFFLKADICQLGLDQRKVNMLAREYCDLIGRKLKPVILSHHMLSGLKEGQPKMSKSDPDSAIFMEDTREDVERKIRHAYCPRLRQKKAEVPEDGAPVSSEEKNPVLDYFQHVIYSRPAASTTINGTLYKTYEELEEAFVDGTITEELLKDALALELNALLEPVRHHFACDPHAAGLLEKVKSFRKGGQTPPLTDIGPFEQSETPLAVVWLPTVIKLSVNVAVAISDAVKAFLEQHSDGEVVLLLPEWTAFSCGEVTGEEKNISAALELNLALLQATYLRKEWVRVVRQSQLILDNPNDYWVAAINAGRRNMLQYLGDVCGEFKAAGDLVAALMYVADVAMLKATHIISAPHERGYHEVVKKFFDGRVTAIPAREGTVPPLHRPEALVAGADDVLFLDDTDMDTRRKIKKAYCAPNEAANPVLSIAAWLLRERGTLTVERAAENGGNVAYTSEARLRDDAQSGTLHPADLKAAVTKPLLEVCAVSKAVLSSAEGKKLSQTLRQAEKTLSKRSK
The assay is described as follows: Trypanosoma cruzi tyrosyl tRNA synthetase (TcYRS) _High Tyrosine SOP. Note: in the data most compounds retested in dose-response had high values. It counts as functional. The note with it: 30 µM.

Assay [8] deals with T4, Tyrosyl-tRNA synthetase, putative (Trypanosoma cruzi (strain CL Brener)). The assay is described as follows: Trypanosoma cruzi tyrosyl tRNA synthetase (TcYRS) SOP. The following applies: 30 µM. Type of assay: functional.
Assay [9] concerns the target Chromo domain-containing protein 1 (Saccharomyces cerevisiae (strain ATCC 204508 / S288c) (Baker's yeast)) (UniProt P32657). The assay is described as follows: ScCHD-1 Enzyme Inhibition Assay. Note: in the data most compounds retested in dose-response had high values. It counts as functional. The following applies: 30 µM.

Sequence of Chromo domain-containing protein 1 (Saccharomyces cerevisiae (strain ATCC 204508 / S288c) (Baker's yeast)) (P32657 whole entry, the tested form may be a part): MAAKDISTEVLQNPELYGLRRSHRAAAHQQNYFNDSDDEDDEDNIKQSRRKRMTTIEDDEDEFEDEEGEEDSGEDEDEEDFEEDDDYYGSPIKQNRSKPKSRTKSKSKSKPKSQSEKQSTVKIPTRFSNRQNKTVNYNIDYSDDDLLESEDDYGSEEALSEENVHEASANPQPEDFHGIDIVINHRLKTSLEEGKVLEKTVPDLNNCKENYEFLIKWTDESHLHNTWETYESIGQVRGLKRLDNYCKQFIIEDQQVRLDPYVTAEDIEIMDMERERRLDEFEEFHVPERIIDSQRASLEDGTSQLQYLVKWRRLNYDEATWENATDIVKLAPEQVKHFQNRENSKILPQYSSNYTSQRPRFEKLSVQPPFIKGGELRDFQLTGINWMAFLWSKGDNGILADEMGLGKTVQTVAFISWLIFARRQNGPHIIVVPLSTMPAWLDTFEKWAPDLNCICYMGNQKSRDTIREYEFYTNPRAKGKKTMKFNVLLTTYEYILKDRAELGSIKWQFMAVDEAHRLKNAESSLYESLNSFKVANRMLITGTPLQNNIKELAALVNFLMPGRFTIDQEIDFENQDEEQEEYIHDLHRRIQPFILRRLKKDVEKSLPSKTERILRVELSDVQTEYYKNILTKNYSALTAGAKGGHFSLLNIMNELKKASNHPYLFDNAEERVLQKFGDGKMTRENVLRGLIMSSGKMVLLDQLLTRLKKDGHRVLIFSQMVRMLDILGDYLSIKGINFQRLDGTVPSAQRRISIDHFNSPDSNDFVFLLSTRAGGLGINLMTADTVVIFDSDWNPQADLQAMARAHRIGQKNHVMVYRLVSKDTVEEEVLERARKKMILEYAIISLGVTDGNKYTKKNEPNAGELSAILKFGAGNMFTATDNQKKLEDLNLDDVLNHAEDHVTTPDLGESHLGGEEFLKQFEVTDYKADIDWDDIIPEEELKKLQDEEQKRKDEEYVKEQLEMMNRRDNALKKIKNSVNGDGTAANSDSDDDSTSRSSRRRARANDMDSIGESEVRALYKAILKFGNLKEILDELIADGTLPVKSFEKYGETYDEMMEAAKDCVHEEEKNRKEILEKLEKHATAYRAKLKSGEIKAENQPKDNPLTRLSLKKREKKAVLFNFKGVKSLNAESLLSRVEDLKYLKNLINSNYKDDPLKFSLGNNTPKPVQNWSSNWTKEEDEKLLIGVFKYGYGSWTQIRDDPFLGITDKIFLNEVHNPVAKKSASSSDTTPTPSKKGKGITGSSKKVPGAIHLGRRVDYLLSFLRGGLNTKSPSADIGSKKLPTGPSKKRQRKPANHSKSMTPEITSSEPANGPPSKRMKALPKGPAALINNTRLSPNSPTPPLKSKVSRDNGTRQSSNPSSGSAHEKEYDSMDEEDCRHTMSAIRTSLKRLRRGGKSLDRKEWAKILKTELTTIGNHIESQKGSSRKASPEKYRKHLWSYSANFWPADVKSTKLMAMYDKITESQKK
Sequence of Protein translocase subunit SecA (Escherichia coli (strain K12)) (P10408 whole entry): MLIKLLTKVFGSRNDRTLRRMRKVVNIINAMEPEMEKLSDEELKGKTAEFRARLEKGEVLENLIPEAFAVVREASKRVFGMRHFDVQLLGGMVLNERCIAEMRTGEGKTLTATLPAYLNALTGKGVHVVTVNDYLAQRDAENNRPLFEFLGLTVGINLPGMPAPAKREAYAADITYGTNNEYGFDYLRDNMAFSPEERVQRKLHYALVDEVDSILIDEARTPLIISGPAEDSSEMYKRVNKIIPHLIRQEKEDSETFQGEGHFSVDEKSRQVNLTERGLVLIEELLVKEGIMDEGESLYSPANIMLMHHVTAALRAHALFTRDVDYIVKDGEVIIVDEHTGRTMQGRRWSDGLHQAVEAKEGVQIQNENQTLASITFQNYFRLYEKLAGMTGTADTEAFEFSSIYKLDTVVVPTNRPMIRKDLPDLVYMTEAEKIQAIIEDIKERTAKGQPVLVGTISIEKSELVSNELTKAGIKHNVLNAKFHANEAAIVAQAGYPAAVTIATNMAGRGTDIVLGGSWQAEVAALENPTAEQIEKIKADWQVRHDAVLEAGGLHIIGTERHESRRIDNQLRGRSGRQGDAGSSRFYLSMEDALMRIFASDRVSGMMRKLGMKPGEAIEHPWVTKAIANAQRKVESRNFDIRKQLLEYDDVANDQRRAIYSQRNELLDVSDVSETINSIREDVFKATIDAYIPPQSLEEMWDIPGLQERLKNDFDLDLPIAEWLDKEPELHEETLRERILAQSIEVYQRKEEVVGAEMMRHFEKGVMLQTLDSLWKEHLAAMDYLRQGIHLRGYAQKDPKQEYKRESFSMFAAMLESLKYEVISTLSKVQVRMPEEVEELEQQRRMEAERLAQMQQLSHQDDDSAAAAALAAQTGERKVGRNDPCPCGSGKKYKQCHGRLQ
Sequence of Sialic acid-binding Ig-like lectin 9 (Homo sapiens) (Q9Y336 whole entry): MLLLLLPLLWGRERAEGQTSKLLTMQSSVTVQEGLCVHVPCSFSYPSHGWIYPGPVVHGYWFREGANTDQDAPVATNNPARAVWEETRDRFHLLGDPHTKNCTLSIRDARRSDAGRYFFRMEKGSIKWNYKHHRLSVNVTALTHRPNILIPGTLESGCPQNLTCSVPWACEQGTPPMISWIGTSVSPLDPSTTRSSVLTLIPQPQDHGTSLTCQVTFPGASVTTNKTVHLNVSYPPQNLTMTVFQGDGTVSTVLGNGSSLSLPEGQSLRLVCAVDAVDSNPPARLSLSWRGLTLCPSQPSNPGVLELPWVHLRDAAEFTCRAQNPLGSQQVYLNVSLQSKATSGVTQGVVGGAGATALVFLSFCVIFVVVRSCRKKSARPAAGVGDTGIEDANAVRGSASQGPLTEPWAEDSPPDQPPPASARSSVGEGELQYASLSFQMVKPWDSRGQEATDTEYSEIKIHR

`CC(C(=O)NCc1ccnc(N2CCN(C)CC2)c1)n1cccn1` (stereo unspecified): the Percent Effect in assay [1] was -0.897%; in assay [2], 0%; in [3], -0.213%; in [4], 6.59%; in the assay with Trypanosoma cruzi it was 7.14%; in [5] it was 3.06%. Moreover, the Percent Effect in assay [6] is -4.18%; in the assay listed under Homo sapiens, 1.68%; in assay [7] it was 0.49%; in [8], 7.32%; in [9], -5.23%.
In the case of `CC(=O)N1CCN(S(=O)(=O)c2ccc(C)c(F)c2)CC1`, the Percent Effect was -4.54% in [1]; 10.5% in assay [2]; 2.19% in assay [3]; -1.23% in [4]; 5.75% in the assay on Trypanosoma cruzi; 9.47% in [5]. Moreover, the Percent Effect is 13.1% in [6]; 12.6% in the assay listed under Homo sapiens; 2.13% in [7]; 15.6% in assay [8]; -3.17% in assay [9].
As for `Cc1cc(NC(=O)CN2CCCC2c2noc(C3CC3)n2)no1` (stereo unspecified), the Percent Effect in [1] is -4.72%; in assay [2], 13.7%; in [3], 11.2%; in assay [4], 9.93%; in the assay with Trypanosoma cruzi, 5.68%; in assay [5], -0.909%. In addition, the Percent Effect came to 16.9% in [6]; 5.99% in the assay filed under Homo sapiens; 3.23% in [7]; 15% in assay [8]; 22.7% in [9].
With `CN1CCCC[C@@H]2[C@H]1[C@@H](c1ccccc1)CCN2C(=O)c1ccccc1`, the Percent Effect in assay [1] is -2.17%; in assay [2], -12.2%; in assay [3] it was 2.42%; in assay [4] it was 3.03%; in the assay with Trypanosoma cruzi, 4.54%; in [5] it was 0.696%. For the same molecule, the Percent Effect was 15.6% in assay [6]; -13.3% in the assay listed under Homo sapiens; 7.53% in assay [7]; 14.3% in assay [8]; -12.5% in [9].
Regarding `CN(CCCNC(=O)N1CCCC1c1ccsc1)c1ccccn1` (stereo unspecified), the Percent Effect is -0.565% in assay [1]; 28.6% in assay [2]; -13.6% in assay [3]; -0.894% in assay [4]; 1.5% in the assay on Trypanosoma cruzi; 3.92% in assay [5]. For the same molecule, the Percent Effect in assay [6] was 12.5%; in the assay filed under Homo sapiens, 25.5%; in assay [7] it was 9.71%; in [8], 19.5%; in assay [9], -10.5%.
Consider `COc1cccc(N2CCN(Cc3ncc[nH]3)CC2=O)c1`, for which the Percent Effect in [1] was -0.114%; in [2] it was 6.94%; in assay [3], -20.4%; in assay [4], -7.16%; in the assay on Trypanosoma cruzi, -1.85%; in assay [5] it was -0.442%. Further, the Percent Effect was 12.3% in [6]; -17.7% in the assay listed under Homo sapiens; -2.1% in assay [7]; 10.3% in assay [8]; -4.76% in assay [9].
`Cc1cc(C2CCCN(C(=O)CN3CCN(C)CC3)C2)n[nH]1` (stereo unspecified): the Percent Effect in [1] is -0.557%; in assay [2] it was 13.5%; in assay [3], -4.16%; in assay [4], 2.41%; in the assay on Trypanosoma cruzi it was 2.32%; in assay [5], -4.25%. The Percent Effect in [6] was 16.9%; in the assay listed under Homo sapiens, 16.2%; in [7] it was 6.93%; in assay [8], 18.3%; in [9], -5.49%.
Consider `Cc1noc(C)c1CCC(=O)N1CCN(CCn2cncn2)CC1`, for which the Percent Effect in assay [1] is -2.87%; in assay [2] it was 4.17%; in assay [3], -6.26%; in assay [4], 2.38%; with Trypanosoma cruzi, 0.68%; in assay [5] it was 1.77%. The Percent Effect was 21.1% in assay [6]; -11.6% in the assay filed under Homo sapiens; 8.42% in assay [7]; 10.3% in [8]; -3.13% in [9].
Consider `Nc1nccc(N2CCCC(CO)(CCOc3ccccc3)C2)n1` (stereo unspecified), for which the Percent Effect in assay [1] is -4.62%; in [2] it was 2.6%; in assay [3], -0.596%; in [4], 19%; in the assay with Trypanosoma cruzi, 8.75%; in [5] it was -13.8%. Moreover, the Percent Effect was 15.3% in [6]; 41.9% in the assay filed under Homo sapiens; 7.53% in assay [7]; 13.6% in [8]; -3.14% in assay [9].
In the case of `NC(=O)c1ccc2c(c1)nc1n2CCN(Cc2ccco2)C1`, the Percent Effect in assay [1] was -3.62%; in assay [2], 21.1%; in [3], 5.96%; in [4], 1.24%; with Trypanosoma cruzi, 3.02%; in assay [5] it was -2.37%. Besides, the Percent Effect in [6] came to 9.49%; in the assay filed under Homo sapiens, 1.88%; in assay [7], 5.32%; in [8], 5.2%; in assay [9], 34.5%.
In the case of `O=C(NCCCOCC1CCCO1)c1cccnc1N1CCCC1` (stereo unspecified), the Percent Effect in assay [1] is -2.67%; in [2], 5.41%; in assay [3] it was 4.06%; in assay [4] it was -10.2%; in the assay on Trypanosoma cruzi, -2.93%; in [5], 0.833%. Moreover, the Percent Effect in [6] was 14.3%; in the assay listed under Homo sapiens, -4.98%; in assay [7], 9.9%; in [8], -3.66%; in [9], 6.21%.

The values are drawn from ChEMBL document CHEMBL3988442, “University of Dundee, Small-Polar-MMV Screening Library” (2021).
